Source: PubChem BioAssay (National Center for Advancing Translational Sciences (NCATS))
Hits are enriched below; roughly 9.4% of the tested compounds scored in any of these assays.
SMN2 splice up = qHTS Assay for Enhancers of SMN2 Splice Variant Expression; Potency, µM (series often up to 46.1 µM), inactives show at the highest dose activity change, positive = activation, most hits filed as activators; HEK293 SMN2-luciferase splicing reporter, luminescence, 30-36 h; 210,000 compounds, 2.8% hits; also: % of control where 0% means no effect; nearly all actives have a fitted effect of over 55% in size
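qHTS luciferase splicing reporter: luminescence rises when SMN2 exon 7 is included in transfected HEK293 cells. Compound exposure lasted 30-36 h at 37C, with 4.5 mM final sodium butyrate as control, followed by a ONE-Glo read.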
NPC1 promoter act = qHTS Assay for NPC1 Promoter Activators; Potency, µM (doses to about 9.22 µM), inactives show at the top dose activation, usual class: activators; Huh7 NPC1 promoter luciferase reporter, 24 h; 320,000 compounds, 2.4% hits; also: % of control where 0% means no effect; nearly all actives have a fitted effect of over 60% in size
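Readout is luciferase luminescence, reflecting NPC1 promoter activation in stably transfected Huh7 cells after 24 h compound exposure at 37 °C in reduced-serum medium with 10% FBS.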
Rab9 promoter act = qHTS Assay for Rab9 Promoter Activators; Potency, µM (titrated, usually from 9.22 µM), for inactives: top-dose activation, negative = inhibition, actives largely listed as activators; Huh7 Rab9 promoter-luciferase reporter, luminescence, 24 h; 320,000 compounds, 2.8% hits; also: % of control where 0% means no effect; nearly all actives have a fitted effect of over 60% in size
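Huh7 cells stably carrying a Rab9 promoter-luciferase reporter, 1500 cells per well in OP-MEM I with 10% FBS, treated with compound 24 hours at 37C. Luciferase activity read by luminescence after 10 minutes with Amplite reagent.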
ELG1 repair inh = qHTS screen for small molecules that inhibit ELG1-dependent DNA repair in human embryonic kidney (HEK293T) cells expressing luciferase-tagged ELG1; HEK293T ELG1-luciferase reporter, luminescence, 16 h; DNA damage induced by 5-fluorouridine; Potency, µM (top dose mostly 46.1 µM), inactives show top-dose activity change, negative = inhibition, actives largely listed as inhibitors; 330,000 compounds, 2.3% hits; AID 504467, 2011; also: % is scaled to controls: 0 for no effect and ±100 for the full control effect; nearly all actives have a fitted effect of over 55% in size
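Luminescence from the luciferase reporter, measured 30 min after ONE-Glo reagent at room temperature, was the read-out. Beforehand, 2,000 cells per well were exposed for 16 hr at 37 °C to 5-fluorouridine together with compound or vehicle.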
FLuc counter = qHTS profiling assay for firefly luciferase inhibitor/activator using purifed enzyme and Km concentrations of substrates (counterscreen for miR-21 project) | purified FLuc, Km substrates, luminescence inhibition | Luciferin 4-monooxygenase (Photinus pyralis), P08659 | Potency, µM (doses to about 57.5 µM), without a hit: at the top dose activity change, negative = inhibition, most hits filed as inhibitors | 360,000 compounds, 6.9% hits;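 also: plate controls were vehicle for no effect and reference inhibitor for full effect; nearly all actives have a fitted effect of over 55% in size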
Target sequence (P08659 whole entry, looked up): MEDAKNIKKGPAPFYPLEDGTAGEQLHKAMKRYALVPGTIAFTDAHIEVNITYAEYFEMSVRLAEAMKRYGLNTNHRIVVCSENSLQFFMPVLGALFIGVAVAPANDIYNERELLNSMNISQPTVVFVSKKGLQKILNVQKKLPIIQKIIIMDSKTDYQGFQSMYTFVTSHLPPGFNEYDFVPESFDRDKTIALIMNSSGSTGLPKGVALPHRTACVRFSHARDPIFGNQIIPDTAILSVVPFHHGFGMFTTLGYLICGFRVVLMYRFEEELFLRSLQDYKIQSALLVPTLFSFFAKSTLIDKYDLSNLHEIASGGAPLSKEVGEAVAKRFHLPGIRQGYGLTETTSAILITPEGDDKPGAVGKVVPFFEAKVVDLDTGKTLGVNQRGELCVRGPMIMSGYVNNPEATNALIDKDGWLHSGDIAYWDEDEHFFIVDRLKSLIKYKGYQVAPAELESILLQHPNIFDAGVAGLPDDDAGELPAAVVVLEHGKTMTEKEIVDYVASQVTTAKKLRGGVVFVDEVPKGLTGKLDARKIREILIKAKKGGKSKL
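Purified P. pyralis luciferase, 10 nM final, with Km-level 10 uM D-luciferin and 10 uM ATP in 50 mM Tris acetate pH 7.5, 10 mM Mg acetate, 0.01% Tween-20, 0.05% BSA; 6-point qHTS titration about 60 µM downward; luminescence read.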
ELG1 genotoxic = qHTS screen for small molecules that induce genotoxicity in human embryonic kidney (HEK293T) cells expressing luciferase-tagged ELG1 | AID 504466, 2011 | Potency, µM (doses to about 46 µM), for inactives: at the highest dose activity change, positive = activation, actives largely listed as activators | HEK293T ELG1-luciferase reporter, luminescence, 16 h | 330,000 compounds, 1.3% hits; also: % of control where 0% means no effect; nearly all actives have a fitted effect of over 60% in size
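DMSO vehicle served as control against compound-treated ELG1-luciferase HEK293T cells; exposure lasted 16 hr at 37 °C and 5% CO2, followed by ONE-Glo luminescence detection after 30 min.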
An asterisk follows results filed as active; ? = inconclusive; · = no result given; [ ] = dose if it differs, or a comment. Calls follow the shape of the dose curve; as a rule, active = well fitted curve in the direction sought with a large enough effect; inconclusive = small, poorly fitted or top-dose-only effect, or another doubt; inactive = no such curve, though single readings can be large; an effect the other way counts as inactive or inconclusive. Potency is read from the fitted curve at half-maximal effect.

SMILES	SMN2 splice up	NPC1 promoter act	Rab9 promoter act	ELG1 repair inh	FLuc counter	ELG1 genotoxic
CCn1cc2nc(SCC(=O)Nc3cc(OC)cc(OC)c3)n(Cc3ccc(Cl)cc3)c(=O)c2n1	-4%	·	·	·	-2%	·
COc1cccc(/C=N/n2c(C)nc3ccccc3c2=O)c1O	0%	-1%	6%	-13%	?	14%
O=C(Nc1nnc(-c2ccccc2Cl)s1)c1ccccc1F	·	3.2µM*	4µM*	?	-13%	?
CC(C)N1C(=O)/C(=C\c2nc3ccccc3c(=O)n2-c2ccccc2)c2ccccc21	-61%	-1%	4%	13µM*	1%	-14%
O=C(Nc1nc(-c2ccc(Cl)s2)cs1)c1ccco1	?	?	3.2µM*	?	15µM*	?
Cc1csc2c(N3CCN(C(=O)Nc4ccc(OC(F)(F)F)cc4)CC3)ncnc12	·	-1%	1%	?	-20%	-10%
COc1cccc(CNC(=O)CSc2n[nH]c(-c3ccccc3Cl)n2)c1	·	·	·	·	-3%	·
CCSC1=N/C(=C\c2ccc(C(=O)O)cc2)C(=O)S1	-3%	-2%	2%	-8%	9.5µM*	-3%
COc1ccc(-c2sc3ccc(N4CCOCC4)cc3c2C#CCO)cc1	·	·	·	5.2µM*	·	-4%
COc1ccc(CCn2c(C)nc3ccccc3c2=O)cc1OC	-31%	-3%	-4%	?	3%	-8%
O=C(Cc1nc2ccccc2[nH]1)c1ccc(Br)cc1	?	29%	?	?	21µM*	9%
O=C(CCn1c2c(c3ccccc31)CCCC2)NNC(=O)c1ccccc1C(=O)O	·	6%	-3%	?	27µM*	-1%
Cc1cc(C)n(-c2ccc(C(=O)Nc3ccc4c(c3)OCO4)cc2)n1	?	?	?	2%	13µM*	?
CSCCC(NC(=O)COc1ccccc1)C(=O)N1CCOCC1 (centres undefined)	·	0%	1%	9%	-3%	2%
Cn1c(=O)n(C)c2cc3[nH]cnc3cc21	·	-4%	12%	?	0%	6%
Cc1nc(-c2cccc(C(F)(F)F)c2)sc1C(=O)O	?	18%	15%	?	?	?
CSc1ccc(CCNC(=O)c2nn(C)c3c2CS(=O)(=O)c2ccccc2-3)cc1	·	1%	-1%	26µM*	0%	-16%
CCCn1nnc(NC(=O)Cc2ccccc2)n1	2%	-3%	-2%	12%	0%	0%
Cc1noc(C)c1C(=O)Nc1nc2ccc(S(C)(=O)=O)cc2s1	·	?	?	?	1.1µM*	?
CCCCNC(=O)C1CC(c2cccc(F)c2)=NO1 (centres undefined)	·	?	?	?	15µM*	?
COc1ccccc1C(=O)NNC(=O)c1csc(N2CCOCC2)n1	·	7%	-2%	16%	9.5µM*	-7%
Oc1ccc(Br)cc1/C=N/n1cnc2ccccc21	26%	?	?	?	8.5µM*	18%
O=C1c2ccccc2C(=O)N1CCC#Cc1ccc2cc(CCO)oc(=O)c2c1	·	-5%	-8%	-2%	-3%	1%
CC(=O)c1cccc(NC(=O)c2cc(-c3ccc(F)cc3)on2)c1	-12%	21%	0%	13%	?	11%
COC(=O)c1ccc(Nc2c([N+](=O)[O-])ccc3nonc23)cc1	·	0%	-8%	0%	1%	-1%
SMILES	SMN2 splice up	NPC1 promoter act	Rab9 promoter act	ELG1 repair inh	FLuc counter	ELG1 genotoxic
COc1ccc(N2CCN(C(=O)Cn3cnc4sc(C)c(S(=O)(=O)N5CCCCC5)c4c3=O)CC2)cc1	4%	·	·	·	6%	·
CC(Oc1ccc2c(c1)oc(=O)c1ccccc12)C(=O)NC(Cc1c[nH]c2ccc(O)cc12)C(=O)O (centres undefined)	·	1%	0%	-11%	27µM*	5%
CC(=O)N=C1SC2CS(=O)(=O)CC2N1c1ccc(-c2nc3ccc(C)cc3s2)cc1 (centres undefined)	18µM*	2.8µM*	0.89µM*	?	9.5µM*	?
O=C(N/N=C/c1ccc(N2CCOCC2)cc1)c1ccc(NS(=O)(=O)c2cccs2)cc1	-3%	1%	0%	-3%	7.6µM*	-1%
Cc1ccsc1C(=O)OCC(=O)c1ccc(OC(F)F)cc1	·	3%	?	?	1.1µM*	2%
O=C(Nc1ccc(N2CCCC2)c(Cl)c1)c1ccco1	6.3µM*	1.4µM*	0.5µM*	?	4.8µM*	?
Cc1cc(C)n(-c2ccc(C(=O)Nc3ccc(C)c(S(=O)(=O)N(C)C)c3)cc2)n1	-15%[1.84 µM]	-4%	-20%	18µM*	17µM*	-10%
COc1ccc(Nc2cccc3ccccc23)cc1	·	19%	?	?	27µM*	9%
CN(Cc1ccccc1)C(=O)Cn1c(=O)c2cccn2c2ccc(F)cc21	·	·	·	·	-10%	·
Cc1ccc(-c2nc3ncccc3o2)cc1NC(=O)COc1ccc(C(C)C)cc1	14%	·	·	·	-19%	·
COc1ccc(CCNC(=O)C2CC(c3ccc([N+](=O)[O-])cc3)=NO2)cc1 (centres undefined)	-13%	25%	22%	?	?	8%
COc1ccc(OCC(=O)N(C)Cc2ccccc2)cc1	1%	-6%	7%	28%	-1%	6%
CCCCCn1c(CNC(=O)c2ccc(F)cc2)nc2ccccc21	-23%	·	·	·	-1%	·
CN(C)Cc1nc2ccccc2c(=O)n1Cc1nc(C(C)(C)C)cs1	-24%	25%	0%	?	0%	-4%
CCOC(=O)c1csc(NC(=O)c2ccccc2)n1	11µM*	3.2µM*	1.8µM*	?	12µM*	8.2µM*
Nn1c(-c2cccs2)nc2sc3c(c2c1=O)CCCC3	6.3µM*	1%	6.3µM*	?	2.4µM*	2.3µM*
O=C1c2ccccc2C(O)(O)[C@@]1(O)[C@]1(O)C(=O)c2ccccc2C1(O)O	-6%[9.22 µM]	·	·	·	·	·
CC1=C(C(=O)Nc2ccc(C)cc2C)C(c2ccc(O)cc2)n2nnnc2N1 (centres undefined)	7%	·	·	·	-9%	·
CCSc1ncc(Cl)c(C(=O)N(Cc2ccc(N(C)C)cc2)Cc2ccco2)n1	-19%	·	·	·	-10%	·
Cc1c(C(=O)NC(C)c2ccccc2)sc2ncnc(N(C)C3CCCCC3)c12 (centres undefined)	·	·	·	·	7%	·
COc1ccccc1NC(=O)CCS(=O)(=O)c1ccc2nc(C)sc2c1	·	·	·	·	-1%	·
COC(=O)[C@@H](c1ccccc1Cl)N1CCc2sccc2C1	-9%	·	·	·	·	·
